# Test results: PubChem BioAssay (EPA / NIEHS)
# Results filed as inconclusive are left out. The source holds several records for some structures; these can differ, active in one and inactive in another. Active and inactive are the calls of the source. How the source made its calls: active means hit-call score of the fitted dose curve at least 0.9, where 1 is the maximum; inconclusive means response in the unintended direction; inactive means score below 0.9.
# What was measured:
# [1] = target: human Adenosine A2a Receptor (AdoRA2a), ADORA2A (gene 135) (UniProt P29274); experiment: NVS_GPCR_hAdoRA2a: NovaScreen (NVS) G Protein-Coupled Receptor Assay for human Adenosine A2a Receptor (AdoRA2a) (AID 2283256)
# Procedure, shortened: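 Cell-free radioligand binding on membranes from HEK293 expressing the receptor; competitive displacement read 1.5 h after dosing by filter-based scintillation counting. Primary screen in duplicate at 25 uM; actives followed in concentration series, with DMSO as baseline.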
# [2] = target: human Adrenergic, Alpha 2c Receptor (Adra2C), ADRA2C (gene 152) (UniProt P18825); experiment: NVS_GPCR_hAdra2C: NovaScreen (NVS) G Protein-Coupled Receptor Assay for human Adrenergic, Alpha 2c Receptor (Adra2C) (AID 2283259)
# Procedure, shortened: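 Radioligand binding on Sf9-expressed receptor membranes, 1 h after chemical dosing, filter-based scintillation read-out. Loss of binding fitted positively versus DMSO; primary duplicate screen at 25 uM, actives retested in concentration series.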
# [3] = target: human Adenosine A1 Receptor (AdoRA1), ADORA1 (gene 134) (UniProt P30542); experiment: NVS_GPCR_hAdoRA1: NovaScreen (NVS) G Protein-Coupled Receptor Assay for human Adenosine A1 Receptor (AdoRA1) (AID 2283254)
# Procedure, shortened: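 Radioligand competition binding on human cortical membranes, 1 h after compound addition; bound radioactivity read by filtration and scintillation counting. Loss of signal versus DMSO baseline scored as displacement; primary screen duplicate at 25 uM, actives retested in concentration series.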
# [4] = target: human Serotonin, 5-Hydroxytryptamine Receptor 7 (5HT7), HTR7 (gene 3363) (UniProt P34969); experiment: NVS_GPCR_h5HT7: NovaScreen (NVS) G Protein-Coupled Receptor Assay for human Serotonin, 5-Hydroxytryptamine Receptor 7 (5HT7) (AID 2283255);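 further: hits reduce specific radioligand binding relative to DMSO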
# Procedure, shortened: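 Radioligand displacement on membranes from CHO cells expressing human 5HT7, 1 h incubation, filter-based scintillation counting. Primary screen used a single 25 uM concentration in duplicate; actives were followed up in concentration series.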
# [5] = target: guinea pig Opioid, Kappa 1 Receptor (OpiateK), OPRK1 (gene 100135587) (UniProt P41144); experiment: NVS_GPCR_gOpiateK: NovaScreen (NVS) G Protein-Coupled Receptor Assay for guinea pig Opioid, Kappa 1 Receptor (OpiateK) (AID 2283252);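 further: radioligand displacement from kappa opioid receptor in guinea pig cerebellar membranes; active means reduced radioligand binding relative to DMSO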
# Procedure, shortened: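 Guinea pig cerebellar membranes were incubated with a radioligand for 2 h after compound addition; bound radioactivity was read by filter-based scintillation counting. Loss of specific binding relative to DMSO baseline defined activity; primary screen at 25 uM in duplicate.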
# [6] = target: Muscarinic acetylcholine receptor M2 (Homo sapiens) (UniProt P08172); experiment: NVS_GPCR_hM2: NovaScreen (NVS) G Protein-Coupled Receptor Assay for human Muscarinic, M2 Receptor (AID 2283273)
# Procedure, shortened: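 Cell-free radioligand binding using membranes from CHO cells expressing the receptor; filter-based scintillation counting after 1 hour of compound exposure. Loss of specific binding relative to DMSO baseline; primary screen at 25 uM in duplicate, actives then run in concentration series.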
# [7] = target: human Adrenergic, Beta 3 Receptor (Adrb3), ADRB3 (gene 155) (UniProt P13945); experiment: NVS_GPCR_hAdrb3: NovaScreen (NVS) G Protein-Coupled Receptor Assay for human Adrenergic, Beta 3 Receptor (Adrb3) (AID 2283262)
# Procedure, shortened: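 Membranes from SK-N-MC cells pretreated with isoproterenol and 8-bromo-cAMP were used in a radioligand competitive displacement binding assay. Binding was read by filter-based scintillation counting 1 hour after dosing. Primary screening was in duplicate at 25 uM, with concentration series in follow-up.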
# [8] = target: human Adrenergic, Beta 1 Receptor (Adrb1), ADRB1 (gene 153) (UniProt P08588); experiment: NVS_GPCR_hAdrb1: NovaScreen (NVS) G Protein-Coupled Receptor Assay for human Adrenergic, Beta 1 Receptor (Adrb1) (AID 2283258)
# Procedure, shortened: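 Cell-free radioligand displacement on receptor from human neuroepithelioma cells; 2 h after dosing, filter-based scintillation counting. Primary screen in duplicate at 25 uM, actives retested in concentration series; loss of signal vs DMSO baseline.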
# Chain of guinea pig Opioid, Kappa 1 Receptor (OpiateK), OPRK1 (gene 100135587) (P41144 whole entry, looked up): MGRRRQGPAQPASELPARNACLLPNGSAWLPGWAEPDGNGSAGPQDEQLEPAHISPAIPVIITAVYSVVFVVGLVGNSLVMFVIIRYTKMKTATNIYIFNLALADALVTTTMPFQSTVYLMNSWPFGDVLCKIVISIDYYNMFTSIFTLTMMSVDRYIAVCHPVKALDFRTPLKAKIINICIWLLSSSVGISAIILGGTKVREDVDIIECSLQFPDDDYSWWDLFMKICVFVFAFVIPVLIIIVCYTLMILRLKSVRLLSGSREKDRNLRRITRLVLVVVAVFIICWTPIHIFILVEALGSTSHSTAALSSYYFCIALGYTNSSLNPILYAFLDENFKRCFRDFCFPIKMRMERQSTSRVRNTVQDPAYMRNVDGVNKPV
# Chain of human Adenosine A1 Receptor (AdoRA1), ADORA1 (gene 134) (P30542 whole entry, looked up): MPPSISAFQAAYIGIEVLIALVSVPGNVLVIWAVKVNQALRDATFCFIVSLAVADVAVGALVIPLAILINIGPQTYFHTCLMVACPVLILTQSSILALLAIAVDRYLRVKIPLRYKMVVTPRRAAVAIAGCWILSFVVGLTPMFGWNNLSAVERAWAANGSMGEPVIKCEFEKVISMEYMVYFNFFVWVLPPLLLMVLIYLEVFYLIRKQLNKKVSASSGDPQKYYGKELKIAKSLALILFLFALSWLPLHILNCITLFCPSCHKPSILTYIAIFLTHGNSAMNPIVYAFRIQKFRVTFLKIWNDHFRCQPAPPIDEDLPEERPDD
# Chain of human Adrenergic, Beta 1 Receptor (Adrb1), ADRB1 (gene 153) (P08588 whole entry, looked up): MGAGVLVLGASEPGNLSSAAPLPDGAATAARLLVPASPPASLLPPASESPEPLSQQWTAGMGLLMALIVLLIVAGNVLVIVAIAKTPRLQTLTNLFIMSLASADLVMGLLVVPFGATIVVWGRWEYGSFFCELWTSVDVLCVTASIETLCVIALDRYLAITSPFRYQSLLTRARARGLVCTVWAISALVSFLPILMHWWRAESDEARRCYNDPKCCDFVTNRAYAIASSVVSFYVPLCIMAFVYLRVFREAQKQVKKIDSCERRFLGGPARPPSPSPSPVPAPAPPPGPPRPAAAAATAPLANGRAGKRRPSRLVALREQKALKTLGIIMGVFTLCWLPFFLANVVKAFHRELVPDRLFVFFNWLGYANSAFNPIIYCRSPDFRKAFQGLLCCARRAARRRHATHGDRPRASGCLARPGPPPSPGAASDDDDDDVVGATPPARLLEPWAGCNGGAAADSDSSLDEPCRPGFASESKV
# Chain of human Serotonin, 5-Hydroxytryptamine Receptor 7 (5HT7), HTR7 (gene 3363) (P34969 whole entry, looked up): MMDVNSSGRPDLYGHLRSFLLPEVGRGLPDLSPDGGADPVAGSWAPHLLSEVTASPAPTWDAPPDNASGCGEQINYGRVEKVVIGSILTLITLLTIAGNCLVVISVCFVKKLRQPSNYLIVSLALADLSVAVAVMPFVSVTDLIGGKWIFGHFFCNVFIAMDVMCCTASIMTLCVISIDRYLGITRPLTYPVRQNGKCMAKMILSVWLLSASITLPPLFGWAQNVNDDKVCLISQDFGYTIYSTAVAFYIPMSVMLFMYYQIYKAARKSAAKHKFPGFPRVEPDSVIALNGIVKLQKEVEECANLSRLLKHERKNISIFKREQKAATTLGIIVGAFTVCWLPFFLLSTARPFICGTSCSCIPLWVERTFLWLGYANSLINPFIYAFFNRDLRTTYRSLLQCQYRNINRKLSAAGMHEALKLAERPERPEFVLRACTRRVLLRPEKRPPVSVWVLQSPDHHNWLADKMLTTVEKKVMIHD
# Chain of human Adenosine A2a Receptor (AdoRA2a), ADORA2A (gene 135) (P29274 whole entry, looked up): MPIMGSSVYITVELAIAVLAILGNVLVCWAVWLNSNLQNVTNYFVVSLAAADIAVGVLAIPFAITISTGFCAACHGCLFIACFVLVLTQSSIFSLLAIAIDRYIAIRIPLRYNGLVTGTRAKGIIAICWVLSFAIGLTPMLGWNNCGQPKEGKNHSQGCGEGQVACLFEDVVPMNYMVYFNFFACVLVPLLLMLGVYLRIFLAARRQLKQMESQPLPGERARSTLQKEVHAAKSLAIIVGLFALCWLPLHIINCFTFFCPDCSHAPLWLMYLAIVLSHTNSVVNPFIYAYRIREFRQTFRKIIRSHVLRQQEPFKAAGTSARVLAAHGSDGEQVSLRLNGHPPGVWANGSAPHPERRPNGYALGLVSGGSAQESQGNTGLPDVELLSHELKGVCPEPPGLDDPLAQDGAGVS
# Chain of human Adrenergic, Beta 3 Receptor (Adrb3), ADRB3 (gene 155) (P13945 whole entry, looked up): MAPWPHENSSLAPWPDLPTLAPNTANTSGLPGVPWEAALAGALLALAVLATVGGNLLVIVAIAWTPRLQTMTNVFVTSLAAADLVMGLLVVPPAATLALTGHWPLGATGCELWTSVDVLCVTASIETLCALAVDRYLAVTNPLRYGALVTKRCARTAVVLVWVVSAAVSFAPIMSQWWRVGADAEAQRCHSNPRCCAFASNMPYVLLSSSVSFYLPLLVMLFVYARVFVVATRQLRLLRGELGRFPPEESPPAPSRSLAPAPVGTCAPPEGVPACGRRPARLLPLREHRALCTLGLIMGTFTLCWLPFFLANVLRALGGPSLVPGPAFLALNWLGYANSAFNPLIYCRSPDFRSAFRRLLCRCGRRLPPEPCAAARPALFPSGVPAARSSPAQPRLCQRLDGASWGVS
# Chain of Muscarinic acetylcholine receptor M2 (Homo sapiens) (P08172 whole entry, looked up): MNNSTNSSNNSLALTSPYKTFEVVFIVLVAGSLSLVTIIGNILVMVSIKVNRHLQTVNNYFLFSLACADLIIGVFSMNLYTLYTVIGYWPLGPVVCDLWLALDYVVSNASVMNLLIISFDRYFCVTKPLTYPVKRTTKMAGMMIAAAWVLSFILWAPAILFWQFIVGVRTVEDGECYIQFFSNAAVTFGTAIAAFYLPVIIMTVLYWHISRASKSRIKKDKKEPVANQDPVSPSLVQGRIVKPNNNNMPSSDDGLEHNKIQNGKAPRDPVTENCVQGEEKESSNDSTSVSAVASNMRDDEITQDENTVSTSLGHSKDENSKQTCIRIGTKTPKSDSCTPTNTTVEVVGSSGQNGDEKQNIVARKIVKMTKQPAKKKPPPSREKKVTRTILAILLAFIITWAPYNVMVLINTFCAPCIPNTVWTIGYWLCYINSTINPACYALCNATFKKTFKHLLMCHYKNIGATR
# Chain of human Adrenergic, Alpha 2c Receptor (Adra2C), ADRA2C (gene 152) (P18825 whole entry, looked up): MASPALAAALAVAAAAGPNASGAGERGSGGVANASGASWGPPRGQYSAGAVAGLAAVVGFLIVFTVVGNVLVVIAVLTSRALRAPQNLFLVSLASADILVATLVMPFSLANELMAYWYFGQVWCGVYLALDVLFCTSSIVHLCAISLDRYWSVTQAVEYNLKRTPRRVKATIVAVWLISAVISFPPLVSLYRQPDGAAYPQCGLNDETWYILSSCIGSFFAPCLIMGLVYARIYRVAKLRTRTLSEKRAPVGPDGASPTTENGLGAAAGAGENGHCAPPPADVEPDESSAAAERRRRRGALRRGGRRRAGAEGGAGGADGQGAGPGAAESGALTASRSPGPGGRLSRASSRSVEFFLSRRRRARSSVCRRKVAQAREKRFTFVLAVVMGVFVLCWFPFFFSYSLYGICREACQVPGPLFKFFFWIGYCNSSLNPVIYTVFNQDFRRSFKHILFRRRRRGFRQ
smiles,measurement,setting,value
O=C(O)C(F)(F)C(F)(F)C(F)(F)C(F)(F)C(F)(F)C(F)(F)C(F)(F)C(F)(F)F,AC50,[1],10.6 µM (active)
same,AC50,[2],25 µM (active)
Cc1cc2c3c(c1)C(c1ccccc1)=N[C@@H](NC(=O)c1ccncc1)C(=O)N3CC2,outcome,[3],inactive
same,AC50,[4],25 µM (active)
CC1=C2C[C@H]3[C@@H](CC=C4C[C@@H](O)CC[C@@]43C)[C@@H]2CC[C@]12O[C@@H]1C[C@H](C)CN[C@H]1[C@H]2C,AC50,[5],1.33 µM (active)
CCC(=O)O[C@H]1CC[C@H]2[C@@H]3CCC4=CC(=O)CC[C@]4(C)[C@H]3CC[C@]12C,outcome,[6],inactive
c1cc2ccc3cccc4ccc(c1)c2c34,outcome,[7],inactive
CCCN(CCC)N=O,outcome,[8],inactive
CCCCCCCCOC(=O)c1ccccc1C(=O)OCCCCCCCC,outcome,[8],inactive
C[C@]12CCC(=O)C=C1CC[C@@H]1[C@@H]2CC[C@]2(C)C(=O)CC[C@@H]12,outcome,[5],inactive
same,outcome,[4],inactive
Oc1c(Cl)c(Cl)c(Cl)c(Cl)c1Cl,AC50,[5],12.6 µM (active)
same,outcome,[5],inactive
same,outcome,[3],inactive
same,AC50,[1],13.1 µM (active)
